# Test system: VDR homodimer (NR concentration 270 nM)
# Assay: PBM binding z-score (relative to random genomic background probes); higher = stronger binding; sequences stand for … in GC…GCGATTGACAGCGTAGAATGAAGG
# How it was run: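 Binding buffer was PBS pH 7.4 with 2% milk, 0.02% Triton X-100, 1 mM DTT, 0.2 mg/mL BSA and 0.4 mg/ml salmon testes DNA. In it, ligand-free nuclear receptor dimers were incubated 1 h on custom Agilent 4×180K protein-binding microarrays carrying double-stranded probes. Antibodies against each partner (one per run) detected binding, and z-scores were calculated against random background probes after regression normalization of scanned fluorescence.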
row,Sequence,PBM binding z-score
1,CGTCCAAGGTCAGAGAGGTCAGTCAATGCCGAGT,5.88
2,AGAATCAGGTTATTAAGATCAGGGAATTGCGGTC,0.616
3,GATACAGCGTCAAGGCCAGAGTACGCGTATTGAT,0.0516
4,ATCTCTAGGTAACAAGTTCAGTGGAAGAGAGGAC,2.02
5,AGAATGAGGTTATCAAGATCAGGGAATTGCGGTC,0.805
6,GAGACTGGGGCAAAGCAGGTTACCATAAGGTTGG,-0.202
7,CAGACTGGGGCATAAGGTTACCATAAGCCAGCCC,-0.0112
8,CTCGAAAGGTCGGTTGAGGTGCGTATACGGATAA,0.626
9,ATCGAAATGTCGAAGGTGAGTATACCCACCCGAA,-0.0115
10,TCTAGTTGGTCACGGTGGTCACACACGACGGGTA,-0.372
11,AGAATGAGGTTATTTAGATCAGGGAATTGCGGTC,1.48
12,TAGCCTAGGTCATGGCCCAGTATACCACGCGAAC,0.698
13,GGTACGAGGGCATTCGAGTTGATAGCATGGCGAT,3.68
14,CGAACTCGGTCAGAACAGGACAGTGAAGGATGAT,0.368
15,CCTTACGGGTCCAGGTTATAGCACGGGTGGTACG,0.862
16,CCTATTAGTTGAGCATAAGGGCAACCGAAGCTCG,0.43
17,CCTGACGGGTCACTCCAGGTTATAGCATCGGAGT,1.27
18,CAAACTAGGTCACCGGAAGGTCAAATTCCGCATG,2.93
19,TGAATGAGGTTAAAGATTAGGGAACGTGGCGTCG,0.533
20,GCTATTAGTTGAAAGGGCTACCGAATGATTCTCG,-0.485

row,Sequence,PBM binding z-score
1,TCAGACAGGTGAAGGTAACTCTGGTACGCAGTCG,0.154
2,ATCTCTAGGTCAGACTCAGTTCAGTGAAGAACGC,2.32
3,TAGCATAGGTCATTGGGCCAGTATAGTACGCATC,0.622
4,CCAACTAGGTCAAAGGTCAAAGTCGAGCCAACCA,3.47
5,CCTACTGGGCCAAAAGTCATTGATTCCAATGCTC,-0.212
6,GCTGATAGGTCAACTGATGGTCAGCTAAAGCTCG,-0.0716
7,CCTACTGGGCCACGCAAGGTCATTGATTCAGTGA,2.93
8,TCATATAGGTAAAGGTGAAAGTCGAACGATATGA,0.236
9,CGTCCAAGGTCGGCAGGTCAGTGAAAGCGACGTG,0.171
10,TCTAGCAGGCCAGATGGTCACTCAAGAGGTACGG,-1.21
11,ACAGACAGGTGAGTGAAGTTAACTCAGCTGGACG,-0.612
12,CAAACTAGGTCAAGGCCAAAGTCGGTTTGTGCCA,1.22
13,TAATATAGGTAAAAGGTGAAAGTCGGTGTGGTAA,0.638
14,GCTTGTAGATCAAGGATAAGAAAGACTAAGCTAA,-0.57
15,TCGAGTAGGTGAGTCGGGGCATTCAGCCAACATA,0.0574
16,TATACAGGGTCAAAGGCCAGAGAACGAATGTCGA,2.34
17,CGAACTAGGTCATTGACAGGACAGTCAATAGTAA,1.07
18,CCTACTGGGCCAAAGGGCATTGATTCCAATGCTC,-0.17
19,ATCCAAAGGTCGAAGGTGAGTATACCCACCCGAA,0.849
20,CCTAGCAGTCCAATCTGGGTCACTCAAGGCTTGA,0.187
